Structures are written as SMILES. About 1,300 (0.68%) of roughly 190,000 compounds were called active. The sample as a whole holds a higher share of actives than the screen did. Unmarked numbers belong to inactive results. Rule as the data show it: active = inhibition above about 50%; inactive = the rest.

The target in the assay is Mannose-6-phosphate isomerase (Homo sapiens) (UniProt P34949). Kind of assay: human PMI inhibitors, high substrate, primary screen, biochemical, fluorescence intensity, high mannose 6-phosphate (AID 1220). The note with it: recombinant PMI enzyme, coupled fluorescence intensity; at 20 µM; hits give high values.
Sequence of Mannose-6-phosphate isomerase (Homo sapiens) (P34949 whole entry, looked up): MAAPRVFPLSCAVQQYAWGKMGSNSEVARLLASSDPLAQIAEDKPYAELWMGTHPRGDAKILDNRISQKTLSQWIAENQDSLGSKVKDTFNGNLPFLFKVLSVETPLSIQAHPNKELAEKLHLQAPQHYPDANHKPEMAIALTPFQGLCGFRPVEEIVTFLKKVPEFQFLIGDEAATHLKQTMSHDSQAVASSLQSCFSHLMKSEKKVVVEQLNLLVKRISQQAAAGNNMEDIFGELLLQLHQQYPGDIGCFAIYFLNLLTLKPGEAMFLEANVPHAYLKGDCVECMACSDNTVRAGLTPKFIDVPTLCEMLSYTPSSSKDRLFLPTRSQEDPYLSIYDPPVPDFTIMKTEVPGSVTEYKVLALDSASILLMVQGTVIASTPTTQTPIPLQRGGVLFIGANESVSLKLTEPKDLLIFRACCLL
On to `COc1cc(Cl)c(C)cc1NC(=O)CSc1nnc(CCC(=O)O)c(=O)[nH]1`, for which the inhibition was 6.6%.

Turning to `Cc1c(NC(=O)COc2cccc3c2OC(C)(C)C3)c(=O)n(-c2ccccc2)n1C`, the inhibition was -6.1%.

Consider `O=[N+]([O-])c1ccc(O)c(C=Nc2ccc3nc(-c4ccccc4)[nH]c3c2)c1`, for which the inhibition is 8.2%.

`COc1ccc(C2CC(c3ccc(OC)cc3)n3nc(NC(=O)c4ccco4)nc3N2)cc1` (stereo not drawn): the inhibition was 3.4%.

In the case of `COc1cccc2c1OCC(C(=O)OCc1cccnc1)=C2`, the inhibition is 3.9%.

In the case of `COCc1cc(C)nc(N/N=C/c2ccc(-c3cc(C(=O)O)ccc3Cl)o2)c1C#N`, the inhibition is -8.6%.

Regarding `COCc1cc(C)nc(N/N=C/c2ccc(-c3ccc(C(=O)O)c(Cl)c3)o2)c1C#N`, the inhibition is -2.9%.

For the compound `COCc1cc(C)nc(N/N=C/c2ccc(-c3ccc(Cl)cc3[N+](=O)[O-])o2)c1C#N`, the inhibition is 55.9% (active).

Turning to `O=C1CCc2cc(S(=O)(=O)NC(C(=O)N3CCN(c4ccccn4)CC3)c3ccccc3)ccc2N1` (stereo not drawn), the inhibition is -3.8%.

Turning to `CNCC/C=C1/c2ccccc2CSc2ccccc21`, the inhibition is 14.2%.

Regarding `CCNC(=O)Nc1ccc(OC)cc1OC`, the inhibition is -3.8%.

With `COc1ccc(N2CCC(CNC(=O)Nc3ccc(Cl)cc3)C2)cc1` (stereo not drawn), the inhibition is 46.2%.

On to `CCOc1ccc(NC(=O)NCC2CCN(c3ccc(OC)cc3)C2)cc1` (stereo not drawn), for which the inhibition is 22.5%.

Take `COc1ccc(N2CCC(CNC(=O)Nc3ccc(C)c(C)c3)C2)cc1` (stereo not drawn): the inhibition was 52.6% (active).

Turning to `COc1ccc(N2CCC(CNC(=O)Nc3ccc(OC)cc3OC)C2)cc1` (stereo not drawn), the inhibition is 55.7% (active).

On to `COc1ccc(NC(=O)NCc2ccncc2)c(OC)c1`, for which the inhibition is 3.6%.

Regarding `CCSc1nnc(NC(=O)C(C)(C)C)s1`, the inhibition is 2%.

In the case of `CCO[C@@H]1OC(C(=O)NCc2ccccc2)=C[C@H](C2CC2)[C@H]1CCCO`, the inhibition was -7.4%.

On to `Cc1nc(N)[nH]c(=O)c1CCC(=O)OCC(C)C`, for which the inhibition is -23.1%.

With `Nc1c([N+](=O)[O-])c(=O)sc2ccccc12`, the inhibition is -0.6%.

On to `Nc1ccc2nc(-c3ccccc3)sc2c1`, for which the inhibition was 26.8%.

For `Nc1ccc2c(c1)sc1ccccc12`, the inhibition was 55.2% (active).

In the case of `Cc1c(C(=O)NCCc2ccc(S(N)(=O)=O)cc2)cccc1[N+](=O)[O-]`, the inhibition was -0.5%.

Consider `CCCN1C/C(=C/c2cccc([N+](=O)[O-])c2)C(=O)/C(=C/c2cccc([N+](=O)[O-])c2)C1`, for which the inhibition is -2.8%.

With `COc1ccc(N2CSC3=C(C#N)C(c4cccc(OC)c4OC)CC(=O)N3C2)cc1` (stereo not drawn), the inhibition is -24.3%.

Regarding `N#CC1=C2SCN(Cc3ccco3)CN2C(=O)CC1c1ccccc1F` (stereo not drawn), the inhibition is 15%.

Turning to `COc1ccc2ccccc2c1C1CC(=O)N2CN(Cc3ccco3)CSC2=C1C#N` (stereo not drawn), the inhibition was 62.9% (active).

For `N#CC1=C2SCN(Cc3ccco3)CN2C(=O)CC1c1cccc2ccccc12` (stereo not drawn), the inhibition was 68.8% (active).

In the case of `Cc1ccc(/C=C/C(=O)O)cc1S(=O)(=O)NCCCC(=O)O`, the inhibition was 0.6%.

On to `O=C(CCN1C(=O)C2C3C=CC(C3)C2C1=O)N1CCN(c2ccc([N+](=O)[O-])cc2)CC1` (stereo not drawn), for which the inhibition is 21.6%.

`CCC(=O)Nc1nc2nc(-c3ccccc3)cc(-c3ccccc3)n2n1`: the inhibition is 0.3%.

Regarding `Cc1ccc(O)c(NC(=S)NC(=O)/C=C/c2ccco2)c1`, the inhibition is -3.9%.

On to `Cc1cc(=O)oc2cc(OCc3ccc(C(=O)N4CCN(c5ccccc5)CC4)cc3)ccc12`, for which the inhibition is 10.2%.

For the compound `CCC(C)NC(=O)CNC(=S)N(Cc1ccccc1F)C1CCCCC1` (stereo not drawn), the inhibition is 6.1%.

For `COc1ccc(NC(=O)CSc2nnc(-c3cccnc3)n2Cc2ccco2)c(OC)c1`, the inhibition was 8%.

In the case of `c1ccc(OCCN2CCN(Cc3nc(-c4ccc5c(c4)OCO5)no3)CC2)cc1`, the inhibition is -4.3%.

Take `O=C(CC1Nc2cccc3cccc(c23)NC1=O)Nc1ccc(F)cc1` (stereo not drawn): the inhibition was 54% (active).

For `O=C(CC1Nc2cccc3cccc(c23)NC1=O)Nc1ccccc1` (stereo not drawn), the inhibition was 39%.

As to `CC(=O)Nc1ccc(NC(=O)CC2Nc3cccc4cccc(c34)NC2=O)cc1` (stereo not drawn), the inhibition is -5.1%.

On to `Brc1ccc(/C=N/c2nc3ccccc3n2CCN2CCOCC2)cc1`, for which the inhibition is 9.4%.

For `C=CCn1c(=NC(=O)c2ccc(S(=O)(=O)N3CCCc4ccccc43)cc2)sc2cc(S(N)(=O)=O)ccc21`, the inhibition is 59.2% (active).

Turning to `C=CCn1c(=NC(=O)c2ccc(S(=O)(=O)N3CCc4ccccc4C3)cc2)sc2cc(S(N)(=O)=O)ccc21`, the inhibition is 1.8%.

As to `C#CCn1c(=NC(=O)c2ccc(S(=O)(=O)N3CCCc4ccccc43)cc2)sc2cc(S(N)(=O)=O)ccc21`, the inhibition was 20.9%.

`N/C(=N\OC(=O)Oc1ccccc1)c1cccc([N+](=O)[O-])c1`: the inhibition was -8.6%.

Take `CCOC(=O)c1cc(NC(=O)Nc2ccccc2OC)c(C)nc1C`: the inhibition is 6%.

As for `CCCCCn1c(N)c(-c2nc3ccccc3o2)c2c([N+](=O)[O-])nn(C)c(=O)c21`, the inhibition is -0.9%.

As for `Cc1noc2ncnc(Oc3ccccc3Cl)c12`, the inhibition is 0%.

As to `COc1cccc(CN(C)C(=S)Nc2cccc(C)c2)c1`, the inhibition was 0.1%.

As for `O=C(CN1CCCCC1)N/N=C/c1cc2ccccc2nc1Cl`, the inhibition is -10.7%.

In the case of `O=C(CNc1ccc2ccccc2c1)N/N=C/c1cc2ccccc2nc1Cl`, the inhibition was 67.5% (active).

Consider `O=C(CN1CCOCC1)N/N=C/c1cc2ccccc2nc1Cl`, for which the inhibition was 15.9%.

As for `Cc1ccc(NCC(=O)N/N=C/c2cc(O)ccc2[N+](=O)[O-])cc1`, the inhibition was 57.6% (active).

For the compound `Cc1ccc(NCC(=O)N/N=C\c2cccc(O)c2)cc1`, the inhibition was 18.7%.

Regarding `O=C(COc1cccc(Cl)c1)N/N=C\c1cc2ccccc2nc1Cl`, the inhibition is -3.2%.

Regarding `Cc1ccc(NCC(=O)N/N=C/c2cc3ccccc3nc2Cl)cc1`, the inhibition was 57.6% (active).

`Cc1ccccc1OCC(=O)N/N=C/c1cc2ccccc2nc1Cl`: the inhibition was 9.1%.

In the case of `Cc1ccc(NCC(=O)N/N=C\c2ccc([N+](=O)[O-])o2)cc1`, the inhibition is -1.6%.

With `CN1COc2ccc3ccccc3c2C1`, the inhibition is 67.8% (active).

In the case of `COc1ccccc1CC(=O)NCC(c1ccco1)N1CCCCC1` (stereo not drawn), the inhibition is 58.9% (active).

For the compound `Oc1ccc2cc(Br)ccc2c1CN1CCCC1`, the inhibition was 43.2%.

Turning to `COC(=O)c1c(C)[nH]c(O)c1C=Nc1ccc(C#N)cc1`, the inhibition was 1.7%.

For the compound `O=C(NCc1ccccc1)C1=C[C@H](c2ccc3c(c2)OCO3)C[C@H](OCCCCO)O1`, the inhibition is 64.5% (active).

Take `CC(C)Cc1nc(N2CCC(C(N)=O)CC2)c2nnn(Cc3ccccc3)c2n1`: the inhibition was -15%.

`O=C(O)C1CCCN1c1ncccc1[N+](=O)[O-]` (stereo not drawn): the inhibition was 50.8% (active).

For `O=C(CNC(=O)/C(=C\c1ccc(F)cc1)NC(=O)c1ccccc1)OCc1ccccc1`, the inhibition is 0.8%.

As to `CCN1CCN(C(=O)C(C)Nc2ccc(OC)cc2OC)CC1` (stereo not drawn), the inhibition was 58.6% (active).

Regarding `COc1ccc(CC(NC(C)=O)C(=O)NC2CCN(S(=O)(=O)c3ccccc3)CC2)cc1OC` (stereo not drawn), the inhibition was 4.4%.

Turning to `COc1ccc(O)c(/C=N/NC(=O)c2ccc(CSc3nc(C)cc(C)n3)cc2)c1`, the inhibition was -12.2%.

In the case of `O=C(N/N=C\c1ccc(-c2ccc([N+](=O)[O-])cc2)o1)C1COc2ccccc2O1` (stereo not drawn), the inhibition was -8.4%.

With `c1ccc(COCCN2CCN(CCOCc3ccccc3)CC2)cc1`, the inhibition was 3.2%.

On to `C[C@@H]1O[C@@H](OC[C@H]2O[C@@H](Oc3c(-c4ccc(O)c(O)c4)oc4cc(O)cc(O)c4c3=O)[C@H](O)[C@@H](O)[C@@H]2O)[C@H](O)[C@H](O)[C@H]1O`, for which the inhibition was 18.4%.

For `CC(C)N1C(=O)S/C(=C/c2ccc(Sc3nc4ccccc4[nH]3)o2)C1=O`, the inhibition is 13.6%.

In the case of `COCCNC(=O)c1c(N)n(-c2cccc(C)c2)c2nc3ccccc3nc12`, the inhibition was 25.9%.

For the compound `O=C(NNC(=O)C1CC1c1ccccc1)c1ccccc1F` (stereo not drawn), the inhibition was -2.1%.

In the case of `O=C1CN2NC(=S)N(c3ccc(Cl)cc3)C2=CN1c1ccc(Cl)cc1`, the inhibition was -2.8%.

For `COc1ccc(C(=O)Oc2cccc3cccnc23)cc1[N+](=O)[O-]`, the inhibition was 51.9% (active).

Regarding `COc1ccc(OC)c(NS(=O)(=O)c2cc(OC)ccc2OC)c1`, the inhibition was 2.8%.

As to `COc1cc(O)c(C(C)=O)cc1OC`, the inhibition was -17%.

As to `CCN(CC)c1ccc(/C=N/NC(=O)c2c[nH]c3ccccc23)cc1`, the inhibition was 21.6%.

Take `O=C(CNc1ccc2ccccc2c1)NNC1=NCCC1`: the inhibition is 52.9% (active).

Regarding `CCC(=O)c1ccc(N2CCN(C(=O)c3cccc(F)c3)CC2)c(F)c1`, the inhibition is 7.7%.

On to `Cc1ccc(NC(=O)C(=O)NCCN2CCN(C(=S)Nc3ccccc3)CC2)cc1`, for which the inhibition was -0.2%.

As to `O=C(O)/C=C/C(=O)N1CCN(c2ccccc2F)CC1`, the inhibition is 2.7%.

Turning to `COc1cc(N2CCCC2)c(OC)cc1/C=C(/C#N)c1ccc(F)cc1`, the inhibition was 54.8% (active).

In the case of `Cc1ccc(S(=O)(=O)Oc2ccc(C)cc2/C=N/N=C2\NC(=O)C(C)S2)cc1` (stereo not drawn), the inhibition was 8.8%.

Regarding `CCNc1ccc2noc3c2c1C(=O)c1ccccc1-3`, the inhibition is 46%.

As to `CC[n+]1ccc(C)c2cc(P(=O)(c3ccccc3)c3ccccc3)ccc21`, the inhibition is 18.4%.

Consider `CC1CCCCC1NC(=O)CO/N=C/c1ccccc1OC(F)F` (stereo not drawn), for which the inhibition is 5.8%.

In the case of `CC1CCC(C(C)C)C(OCC[N+](C)(C)C)C1` (stereo not drawn), the inhibition is 8.9%.

In the case of `CC(=O)OCCCNc1cc(Sc2ccc(C)cc2)c2nonc2c1[N+](=O)[O-]`, the inhibition was 45.7%.

For `Cc1ccc(Nc2ncnc3sc(C)c(C)c23)cc1`, the inhibition was 12.1%.

For `CN(C)C(=S)Nc1ccc2ccccc2c1`, the inhibition was 3.2%.

Regarding `Cc1ccc(OCC(=O)c2cc(C)n(-c3ccccc3)c2C)c([N+](=O)[O-])n1`, the inhibition is 21.3%.

In the case of `NS(=O)(=O)c1ccc(CCNC(=O)c2ccc(S(=O)(=O)N3CCCCC3)cc2)cc1`, the inhibition was -2.8%.

For `CCN1CCN(Cc2nc3c(c(=O)n(C)c(=O)n3C)n2CCc2ccccc2)CC1`, the inhibition is -1.1%.

With `CCC(C)(C(=O)NC1CCCC1)N(Cc1cccs1)C(C)=O` (stereo not drawn), the inhibition was 0.2%.

For the compound `O=C(Oc1cccc(O)c1)C1CCCCC1`, the inhibition is 13%.

As to `Cc1ccc(C)c(NC(=O)CCC(=O)NNC(=O)C(c2ccccc2)c2ccccc2)c1`, the inhibition is -16.3%.

In the case of `CC(C)Cn1c(N)c(C(=O)NCCN2CCOCC2)c2nc3ccccc3nc21`, the inhibition was 20.7%.

`CCN(CC(=O)NC1CCS(=O)(=O)C1)C(=O)/C=C/c1cccs1` (stereo not drawn): the inhibition was -0.6%.

As for `CCOc1cc(NC(=S)Nc2ccccc2)c(OCC)cc1NC(=O)c1ccc(OC)cc1`, the inhibition is 56.8% (active).

With `CC(C)CC(C(=O)NC1CCCC1)N(Cc1ccc2c(c1)OCO2)C(=O)c1snc(C(N)=O)c1N` (stereo not drawn), the inhibition is 3.1%.

Turning to `Nc1nc2c(s1)COc1ccccc1-2`, the inhibition was 11.1%.

The record behind these values is PubChem BioAssay AID1220 (Sanford-Burnham Center for Chemical Genomics, 2008).
